# Data as given in PubChem BioAssay (NCI).
# This is part of a sample that, as a whole, favours compounds with a hit. Of some 79,000 tested, about 15% had one in any assay. A number with no mark means an inactive call. Activity calls are given as the source filed them. No stated cut-off is given here; in the data, active means growth inhibition above about 70%; inactive means the rest.
# Tests used:
# [1] = NCI Yeast Anticancer Drug Screen. Data for the rad50 strain (AID 155);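 further: 0% = growth of vehicle-only cultures of the same strain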; conditions: S. cerevisiae rad50 strain growth inhibition, hits give high values
# Outline: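 DNA repair mutant yeast, compound exposure, growth read-out; inhibition is taken relative to vehicle.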
# [2] = NCI Yeast Anticancer Drug Screen. Data for the mec2-1 strain (AID 157); conditions: S. cerevisiae mec2-1 strain, hits give high values
# Outline: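 Readout is yeast growth inhibition, normalised to vehicle-treated controls, in the mec2-1 strain exposed to compound.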
# [3] = NCI Yeast Anticancer Drug Screen. Data for the sgs1 mgt1 strain (AID 161);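 further: 0% = growth of cultures given vehicle only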; conditions: S. cerevisiae sgs1 mgt1 strain, hits give high values
# Outline: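 Yeast cells carrying a defined DNA-repair defect were exposed to test compounds. Growth inhibition was measured relative to vehicle-treated controls.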
# [4] = NCI Yeast Anticancer Drug Screen. Data for the cln2 rad14 strain (AID 165);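 further: 0% = growth equal to vehicle treated cultures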; conditions: S. cerevisiae cln2 rad14 strain, hits give high values
# Outline: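 Relative to vehicle controls, growth inhibition of compound-treated cln2 rad14 yeast was recorded.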
# [5] = NCI Yeast Anticancer Drug Screen. Data for the bub3 strain (AID 167); conditions: S. cerevisiae bub3 mutant strain, hits give high values
# Outline: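 In this screen, a yeast mutant lacking normal mitotic checkpoint function is challenged with compound. Relative growth versus vehicle gives the inhibition value.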
# [6] = NCI Yeast Anticancer Drug Screen. Data for the mlh1 rad18 strain (AID 175); conditions: S. cerevisiae mlh1 rad18 strain growth inhibition, hits give high values
# Outline: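 Test agents were incubated with a yeast strain of defined genotype (DNA damage repair defect). Inhibition of growth was derived by comparison with vehicle-exposed cultures.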
# [7] = at 5.0 µM (retest, dose inferred, filed as 0.5)
# [8] = at 50.0 µM (retest, dose inferred, filed as 5.0)
Structure (SMILES),"growth inhibition [1, 7]","growth inhibition [1, 8]",growth inhibition ([1]; at 50.0 µM),"growth inhibition [2, 7]","growth inhibition [2, 8]",growth inhibition ([2]; at 50.0 µM),"growth inhibition [3, 7]","growth inhibition [3, 8]",growth inhibition ([3]; at 50.0 µM),"growth inhibition [4, 7]","growth inhibition [4, 8]",growth inhibition ([4]; at 50.0 µM),"growth inhibition [5, 7]","growth inhibition [5, 8]",growth inhibition ([5]; at 50.0 µM),"growth inhibition [6, 7]","growth inhibition [6, 8]",growth inhibition ([6]; at 50.0 µM)
Cc1ccccc1Sc1ncnc2ccccc12,2%,34%,85.5% (active),3%,49%,73.8% (active),-13%,70% (active),55.5%,1%,-1%,5.45%,-5%,7%,37.6%,-7%,48%,70.9% (active)
CN1CC(CN2CCCCC2)C(O)C(c2ccccc2)C1 (stereo not given),-3%,-1%,10.2%,-5%,-1%,-4.5%,-3%,6%,9.3%,-5%,-3%,34.4%,-4%,-8%,2.65%,-3%,-2%,56.5%
N/C(=N\N=C/c1ccc(O)c(O)c1O)NO,-2%,26%,41.1%,5%,21%,17.8%,-7%,8%,28.5%,-2%,-6%,17.7%,-4%,-3%,4.2%,-5%,7%,64.7%
CC1C(=O)C(C)C(c2ccccc2)N(C)C1c1ccccc1 (stereo not given),81% (active),98% (active),99% (active),42%,99% (active),99.1% (active),81% (active),98% (active),99.3% (active),31%,98% (active),99% (active),42%,95% (active),99.4% (active),63%,98% (active),99.1% (active)
Clc1nc2ccccc2nc1N1CCCCCC1,0%,90% (active),-17.5%,2%,96% (active),-7.05%,1%,72% (active),25.6%,-5%,74% (active),-21.4%,9%,93% (active),76% (active),2%,85% (active),5.2%
CC(CCC(=O)O)(c1cc(Br)c(O)c(Br)c1)c1cc(Br)c(O)c(Br)c1,19%,91% (active),90.8% (active),-1%,72% (active),90% (active),-2%,75% (active),81.5% (active),-16%,75% (active),92.4% (active),-3%,78% (active),88.6% (active),-14%,87% (active),90.4% (active)
Cc1ccc(N=Nc2ncccc2O)cc1C,-157%,95% (active),98.8% (active),-49%,95% (active),98.2% (active),-67%,95% (active),98.4% (active),-64%,93% (active),87.4% (active),-85%,96% (active),97.7% (active),-121%,95% (active),98.2% (active)
O=C1C(Cl)=C(c2ccccc2)C1Cl (stereo not given),97% (active),100% (active),99.2% (active),98% (active),99% (active),99.5% (active),99% (active),100% (active),99.7% (active),98% (active),99% (active),99.5% (active),96% (active),99% (active),99.5% (active),99% (active),99% (active),99.2% (active)
COC(=O)[C@]1(C)CCC[C@]2(C)c3ccc(C(C)C)cc3C(=O)C[C@@H]12,5%,87% (active),95.9% (active),4%,90% (active),99% (active),1%,93% (active),96.2% (active),4%,82% (active),89.5% (active),6%,88% (active),97.7% (active),-9%,73% (active),94.5% (active)
Cn1c(=O)ccc2cc(C(=O)c3ccccc3)ccc21,7%,22%,30.2%,-9%,7%,6.95%,-9%,-5%,14.4%,39%,51%,35.4%,-7%,46%,16.8%,9%,45%,65.7%
CC(CO)(CO)N=Cc1cc(I)cc(I)c1O,91% (active),100% (active),99.6% (active),97% (active),100% (active),99.6% (active),86% (active),99% (active),99.7% (active),87% (active),99% (active),99.4% (active),86% (active),100% (active),99.5% (active),98% (active),100% (active),99.6% (active)
CC(C)(C)[Si](C)(C)O/N=C\c1cccc(O[Si](C)(C)C(C)(C)C)c1,-3%,97% (active),48%,-6%,95% (active),12.3%,0%,99% (active),78.5% (active),-13%,97% (active),54.8%,3%,94% (active),36%,-3%,98% (active),76.8% (active)
NC(=S)C(=S)N=Cc1c(N)[nH]n(-c2ccccc2)c1=O,-13%,-1%,57.8%,-10%,15%,48.8%,9%,3%,53.8%,32%,26%,61.6%,19%,37%,-10.6%,-4%,15%,44.6%
c1ccc2c(O[Si](Oc3cccc4ccccc34)(Oc3cccc4ccccc34)Oc3cccc4ccccc34)cccc2c1,7%,87% (active),96% (active),0%,87% (active),97.7% (active),3%,89% (active),97.8% (active),-5%,71% (active),89.6% (active),3%,93% (active),96.8% (active),2%,86% (active),95.8% (active)
NNC(=S)N/N=C(/C(=O)Nc1ccc(Cl)c(Cl)c1)C(C1OC(=O)c2ccccc21)[N+](=O)[O-] (stereo not given),27%,44%,26.6%,20%,39%,4.45%,9%,59%,34.4%,31%,48%,23.4%,28%,62%,32.5%,20%,44%,29.8%
O=C1C=CCCCC1(c1ccccc1)c1ccccc1,2%,8%,77.5% (active),0%,14%,70.3% (active),5%,15%,85.4% (active),9%,4%,19.9%,-3%,-6%,52.2%,-3%,12%,73.6% (active)
COc1cccc(/C=C2\CCC(CN(C)C)C2=O)c1 (stereo not given),27%,95% (active),93.5% (active),21%,99% (active),93.8% (active),39%,99% (active),93.3% (active),28%,98% (active),91.6% (active),48%,99% (active),92.5% (active),35%,99% (active),91.7% (active)
CCCCCCCCCC[N+](C)(C)CCC[N+](C)(C)CCCCCCCCCC,42%,93% (active),89.5% (active),20%,88% (active),91.2% (active),37%,98% (active),88.3% (active),32%,88% (active),78.2% (active),31%,95% (active),62.6%,31%,89% (active),61.8%
COc1cc(/C=C\C(=O)c2cccc(O)c(=O)c2)cc(OC)c1OC,-3%,53%,69.1%,1%,65%,50.5%,16%,83% (active),63.5%,-15%,50%,5.6%,2%,67%,65.5%,7%,89% (active),54.9%
Oc1ccc(O)c2nc3ccccc3nc12,20%,97% (active),50.8%,3%,97% (active),33.8%,8%,98% (active),24.1%,2%,98% (active),-1.85%,6%,98% (active),68.2%,24%,97% (active),76.4% (active)
